Data from PubChem BioAssay (NCATS).
Results filed as inconclusive are left out. Calls of active or inactive are those of the source. The call rests on the fitted dose curve; in most records, active means well fitted inhibition curve with a large enough effect; inconclusive means small, poorly fitted or top-dose-only effect; inactive means flat fitted curve, though single readings scatter.

Assays:
Assay in all cases: qHTS profiling for inhibitors of Plasmodium falciparum proliferation (AID 504749); further: nearly all actives have a fitted effect of over 60% in size
Settings in all cases: P. falciparum in erythrocytes, SYBR Green DNA, 72 h; series mostly up to 28.7 µM
[1] = tested on: CP192
In short: (§1)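 Readout was DNA-dye fluorescence from lysed cultures, ex 485/em 535 nm. Parasitized red cells had grown 72 h with compound; data scaled between 0.29 uM artemisinin and DMSO wells and corrected using vehicle-only plates.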

[2] = tested on: CP194
In short: as §1

[3] = tested on: CP201
In short: as §1

[4] = tested on: CP203
In short: as §1

[5] = tested on: CP211
In short: as §1

[6] = tested on: CP215
In short: as §1

[7] = tested on: CP217
In short: as §1

[8] = tested on: CP238
In short: as §1

[9] = tested on: CP252
In short: as §1

[10] = tested on: CP256
In short: as §1

[11] = tested on: CP260
In short: as §1

[12] = tested on: CP265
In short: as §1

[13] = tested on: CP266
In short: as §1

[14] = tested on: CP268
In short: as §1

[15] = tested on: CP286
In short: as §1

[16] = tested on: CP237
In short: as §1

[17] = tested on: CP247
In short: as §1

[18] = tested on: CP250
In short: as §1

[19] = tested on: CP262
In short: as §1

[20] = tested on: CP269
In short: as §1

Measured: Potency
Potency means the concentration at half of the fitted maximal effect.

COC(=O)[C@@H](N)Cc1ccc(O)c(O)c1
inactive: [1] | [2] | [3] | [4] | [5] | [6] | [7] | [8] | [9] | [10] | [11] | [12] | [13] | [14] | [15]

CCn1ccnc1CC1COc2ccccc2O1 (stereo not drawn)
inactive: [1] | [2] | [3] | [4] | [5] | [6] | [7] | [16] | [8] | [17] | [18] | [9] | [10] | [19] | [12] | [13] | [14] | [20] | [15]

FC(F)(F)c1ccccc1-n1ccnc1
inactive: [1] | [2] | [3] | [4] | [5] | [6] | [7] | [16] | [8] | [17] | [18] | [9] | [10] | [11] | [19] | [12] | [13] | [14] | [20] | [15]

CCCCNc1c(C(=O)OCC)c(C)nc2c1cnn2CC
inactive: [1] | [2] | [3] | [4] | [5] | [6] | [7] | [16] | [8] | [17] | [18] | [9] | [10] | [19] | [12] | [13] | [14] | [20] | [15]

CCN(CC)CCCN(c1ccccc1)C1Cc2ccccc2C1
active: [1] 10.7 µM | [2] 7.57 µM | [3] 7.57 µM | [4] 6.75 µM | [5] 12 µM | [6] 8.49 µM | [7] 5.62 µM | [16] 2.82 µM | [8] 11.2 µM | [17] 8.91 µM | [18] 7.94 µM | [9] 10 µM | [10] 4.47 µM | [11] 2.82 µM | [12] 3.98 µM | [13] 8.49 µM | [14] 7.57 µM | [20] 10.7 µM | [15] 5.01 µM

CC(C)(Oc1ccc(CCNC(=O)c2ccc(Cl)cc2)cc1)C(=O)O
inactive: [1] | [2] | [3] | [4] | [5] | [6] | [7] | [16] | [8] | [17] | [18] | [9] | [10] | [11] | [19] | [12] | [13] | [14] | [20] | [15]

Cc1ccc(S(=O)(=O)NC(=O)NN2CCCCCC2)cc1
inactive: [1] | [2] | [3] | [4] | [5] | [6] | [7] | [16] | [8] | [17] | [18] | [9] | [10] | [11] | [12] | [13] | [14] | [20] | [15]

CC[N+](C)(C)c1cccc(O)c1
inactive: [1] | [2] | [3] | [4] | [5] | [7] | [16] | [8] | [17] | [18] | [9] | [10] | [11] | [19] | [12] | [13] | [14] | [20] | [15]

NC1=NCC2c3ccccc3Cc3ccccc3N12 (stereo not drawn)
inactive: [1] | [2] | [3] | [5] | [7] | [16] | [8] | [17] | [18] | [9] | [10] | [11] | [19] | [12] | [13] | [14] | [20] | [15]

Brc1c(NC2=NCCN2)ccc2nccnc12
inactive: [1] | [2] | [3] | [4] | [5] | [6] | [7] | [16] | [8] | [17] | [18] | [9] | [10] | [19] | [13] | [14] | [20] | [15]

O=C(O)CN(CCN(CC(=O)O)CC(=O)O)CCN(CC(=O)O)CC(=O)O
active: [10] 11.2 µM
inactive: [1] | [2] | [3] | [4] | [5] | [6] | [7] | [16] | [8] | [17] | [18] | [9] | [11] | [13] | [20] | [15]

CC(C)NNC(=O)c1ccncc1
inactive: [1] | [2] | [3] | [4] | [5] | [6] | [16] | [8] | [17] | [18] | [11] | [19] | [12] | [13] | [14] | [20] | [15]

Cc1ccc(=O)n(-c2ccccc2)c1
inactive: [1] | [2] | [3] | [4] | [5] | [6] | [7] | [16] | [8] | [17] | [18] | [9] | [10] | [11] | [19] | [12] | [14] | [20] | [15]

CN1CCN(CC(=O)N2c3ccccc3C(=O)Nc3cccnc32)CC1
inactive: [1] | [2] | [3] | [4] | [5] | [6] | [7] | [16] | [8] | [17] | [18] | [9] | [10] | [11] | [19] | [12] | [14] | [20] | [15]
